# Measurements as given in PubChem BioAssay AID624330 (Southern Research Specialized Biocontainment Screening …, 2012).
# Screen size: about 340,000 compounds; about 2,100 (0.62%) were called active. A selection follows. Potency and affinity values are given separately. A number with no mark means an inactive call.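 How the source made its calls: active means first-screen hits whose inhibition reached a set limit at any dose in the follow-up dose series; inconclusive means inhibition above the set first-screen limit but never retested; inactive means the rest.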
# Target: Rac GTPase-activating protein 1 (Homo sapiens) (UniProt Q9H0H5)
# Sequence (Q9H0H5 whole entry, looked up): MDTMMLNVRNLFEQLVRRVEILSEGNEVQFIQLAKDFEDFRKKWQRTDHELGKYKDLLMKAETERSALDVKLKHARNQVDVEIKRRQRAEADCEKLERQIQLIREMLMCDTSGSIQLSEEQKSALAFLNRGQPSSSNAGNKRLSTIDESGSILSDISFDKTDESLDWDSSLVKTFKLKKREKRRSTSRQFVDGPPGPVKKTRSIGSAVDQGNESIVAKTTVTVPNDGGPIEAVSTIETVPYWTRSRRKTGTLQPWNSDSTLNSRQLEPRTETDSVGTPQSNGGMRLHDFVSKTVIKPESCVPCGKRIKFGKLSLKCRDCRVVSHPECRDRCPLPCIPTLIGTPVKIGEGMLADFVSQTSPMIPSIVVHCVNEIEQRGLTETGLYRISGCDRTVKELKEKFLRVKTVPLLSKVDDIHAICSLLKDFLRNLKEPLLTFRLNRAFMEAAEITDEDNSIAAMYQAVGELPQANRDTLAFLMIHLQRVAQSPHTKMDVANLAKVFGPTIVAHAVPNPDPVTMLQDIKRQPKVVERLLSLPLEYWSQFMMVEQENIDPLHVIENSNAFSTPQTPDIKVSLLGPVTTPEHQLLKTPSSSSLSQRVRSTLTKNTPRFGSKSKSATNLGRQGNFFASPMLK
# Assay: MgcRacGAP GTPase-activating activity inhibitors, confirmation, biochemical, ADP Hunter fluorescence, primary and confirmatory (AID 624330);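 further: fluorescence reports GDP produced by GAP-driven GTP hydrolysis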
# Conditions: MgcRacGAP-stimulated Rac1 GTP hydrolysis, at 30 µM, stronger effect = higher value, GST-tagged Rac1 F28L mutant substrate
row,Structure (SMILES),inhibition
1,COc1ccccc1-c1nnc(SCC(=O)Nc2ccc(S(N)(=O)=O)cc2)n1C,7.69%
2,C[C@H](CO)N1C[C@H](C)[C@H](CN(C)C(=O)Nc2ccc(C(C)(C)C)cc2)OCc2cnnn2CCCC1=O,-5.61%
3,COc1ccc(OC)c(S(=O)(=O)NCC(=O)NC2CCCc3ccccc32)c1 (stereo unspecified),6.06%
4,O=C(Nc1ccc2c(c1)OCO2)C1CCCN1C(=O)OCc1ccccc1 (stereo unspecified),6.44%
5,C=CCN(CC=C)CCOc1ccc(OC(C)C)cc1,26.4%
6,COc1ccc2c(c1)c(C(=O)N/N=C/c1cccc(O)c1)c(C)n2C,16.9%
7,COc1ccc2nc(C)cc(SCC(=O)N/N=C/c3ccc(O)cc3O)c2c1,17.7%
8,COc1ccc2c(c1)c(C(=O)N/N=C/c1ccc(OC)c(OC)c1)c(C)n2C,-2.93%
9,COc1ccc2nc(C)cc(SCC(=O)N/N=C/c3ccccc3)c2c1,5.43%
10,CC(=O)Nc1c2c(nn1-c1ccc(Cl)cc1)CSC2,2.25%
11,O=C(CCc1ccccc1)NNC(=O)COc1ccccc1,11.8%
12,Cc1ccc2ccc(C(Nc3cccc(C(F)(F)F)c3)c3cccnc3)c(O)c2n1 (stereo unspecified),10.8%
13,COc1cc(CCC(=O)OCC(=O)N(CCC#N)c2ccccc2)cc(OC)c1OC,7.7%
14,CCOc1cc(CNc2ncn[nH]2)ccc1OCC(=O)NC(C)(C)C,1.46%
15,COc1cccc(CNCCO)c1OCc1ccccc1Cl,9.99%
16,COc1cc(CNc2ncn[nH]2)ccc1OCc1cccc(C)c1,8.87%
17,Oc1ccc(NCc2ccccc2OCc2ccccc2)cc1,11.9%
18,COc1cccc(CNc2ccc3[nH]c(=O)[nH]c3c2)c1OCc1ccc(F)cc1,26.2%
19,CCOc1cc(CNC)ccc1OCC(=O)NC(C)(C)C,2.12%
20,COc1cc(CNc2ccc3[nH]c(=O)[nH]c3c2)ccc1OCc1ccc(C)cc1,16.9%
21,Cc1ccc(NCc2ccccc2OCc2ccccc2F)cc1,11.5%
22,COc1ccc(C(=O)Nc2ccncc2)c(OC)c1,13.1%
23,Cn1cc(C(=O)C(=O)NC2CCCCC2)c2ccccc21,10%
24,COc1ccc(C(CNC(=O)c2ccc(NS(=O)(=O)c3ccc(F)cc3)cc2)N2CCOCC2)cc1 (stereo unspecified),4.8%
25,CN(CC(=O)Nc1ccc(F)c(F)c1F)C(=O)CN1C(=O)NC2(CCCC2)C1=O,9.6%
26,CCOC(=O)c1cc2ccc3ccccc3c2oc1=O,8.31%
